RE007 growth inh: less growth of the S. pombe RE007 Vpr strain; hit rate 0.21% among 360,000; S. pombe RE007 Vpr strain, BacTiter-Glo ATP luminescence, 24 h; Potency, µM (top dose mostly 92.2 µM), without a hit: at the highest dose activity change, negative = less growth, usual class: inhibitors; active means well fitted falling curve with a large enough effect; inconclusive means small, poorly fitted or top-dose-only effect; inactive means no such curve, though single readings can be large or run the other way; further: nearly all actives have a fitted effect of over 50% in size
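Fission yeast RE007 carrying one integrated HIV-1 vpr copy, seeded at OD 0.01 in PMG+AL medium with 23 nL pinned compound. Grown 24 h at 30 degrees; viability read by BacTiter-Glo luminescence after 5 min.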
Sm TGR inh: blocks Schistosoma mansoni thioredoxin glutathione reductase | Potency, µM (highest dose often 114 µM), for the others: top-dose activity change, negative = inhibition, hits mostly inhibitors | hit rate 3% among 360,000 | purified TGR, DTNB reduction, TNB absorbance 405 nm; further: nearly all actives have a fitted effect of over 60% in size
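Kinetic colorimetric format: TGR-catalysed, NADPH-driven DTNB reduction monitored via TNB absorbance. Enzyme dispensed at 20 nM; compound exposure 15 min at room temperature before reaction start.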
AmpC detergent: AmpC beta-lactamase inhibition with detergent present; AmpC hydrolysis of nitrocefin, absorbance 480 nm, 0.01% Triton; Potency, µM (doses to about 114 µM), inactives show at the top dose activity change, negative = inhibition, usual class: inhibitors; hit rate 0.041% among 370,000; AID 485294;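 further: 0% = no-compound wells and -100% = no-enzyme wells; nearly all actives have a fitted effect of over 25% in size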
Target sequence (P00811 whole entry, looked up): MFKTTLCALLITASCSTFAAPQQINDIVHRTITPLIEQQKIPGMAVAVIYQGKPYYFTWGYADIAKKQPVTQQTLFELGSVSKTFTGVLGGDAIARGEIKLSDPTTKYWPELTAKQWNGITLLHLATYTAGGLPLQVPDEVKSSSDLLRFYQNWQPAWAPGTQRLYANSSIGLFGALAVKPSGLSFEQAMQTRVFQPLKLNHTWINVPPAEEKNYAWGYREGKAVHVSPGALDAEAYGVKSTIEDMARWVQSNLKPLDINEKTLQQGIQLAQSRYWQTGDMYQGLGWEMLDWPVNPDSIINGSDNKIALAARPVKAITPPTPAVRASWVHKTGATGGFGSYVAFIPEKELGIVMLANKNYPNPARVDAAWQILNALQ
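AmpC (5.3 nM in the dispensed reagent) in 20 mM phosphate pH 7.0 with 0.01% (detergent screen) or 0.0001% Triton X-100 was preincubated with compounds for 15 min at room temperature. Nitrocefin was then added from an 800 uM solution, and hydrolysis was followed at 480 nm.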
AmpC no deterg: blocks E. coli AmpC beta-lactamase in detergent-free assay; P00811; AmpC nitrocefin hydrolysis, absorbance 480 nm, 0.0001% Triton; Potency, µM (highest dose often 57.1 µM), for inactives: at the highest dose activity change, negative = inhibition, most hits filed as inhibitors; hit rate 0.52% among 330,000; AID 485341;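 further: plate controls were no compound for no effect and no enzyme for full effect; nearly all actives have a fitted effect of over 20% in size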
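20 mM phosphate pH 7.0 + 0.01% (detergent screen) or 0.0001% Triton X-100; 5.3 nM AmpC reagent; cpd preinc 15 min RT; nitrocefin (800 uM stock) to start; A480 q20 s × 4 min; Activity was normalised to no-enzyme and no-compound control wells.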
AMA1-RON2 inh: disrupts binding of P. falciparum AMA1 to RON2 | AlphaScreen AMA1-biotinylated RON2 peptide binding | Potency, µM (highest dose often 58.2 µM), without a hit: at the top dose activity change, negative = inhibition, usual class: inhibitors | hit rate 0.2% among 360,000 | AID 720542;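 further: 0% = vehicle wells and -100% = peptide control; nearly all actives have a fitted effect of over 45% in size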
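AMA1 (3D7) with his tag at 25 nM final met compounds first, then biotinylated RON2 peptide at 25 nM; detection used donor plus acceptor beads, 10 µg/mL apiece, read by AlphaScreen after 30 min at room temperature.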
Numbers without * were called inactive; ? = inconclusive; . = no result given; [ ] = remark or other dose. Most compounds without a hit are left out; they make up all but 3.2% or so of the library. Unless noted, the call rests on the fitted dose curve; in most records, active means well fitted curve in the direction sought with a large enough effect; inconclusive means small, poorly fitted or top-dose-only effect, or another doubt; inactive means no such curve, though single readings can be large; an effect the other way counts as inactive or inconclusive. Unless noted, on the % scale 0 is the no-effect control and ±100 the full control effect; potency means the concentration at half of the fitted maximal effect.

SMILES | RE007 growth inh | Sm TGR inh | AmpC detergent | AmpC no deterg | AMA1-RON2 inh
O=C(NC1=C(Nc2ccc(Cl)cc2)C(=O)c2ccccc2C1=O)c1ccccc1 | ? | 6.31µM* | 1.5% | -28.9% | -4.8%
CSc1oc(-c2ccc(F)cc2)nc1S(=O)(=O)c1ccc(Br)cc1 | . | 8.5% | 6.5% | . | .
O=C(c1ccccc1)c1ccccc1NC(=O)c1ccccc1C(=O)O | . | 2.3% | 5.5% | . | .
CC(=O)c1cccc(NC(=S)NC2CCCCC2)c1 | -2.9% | -27.6% | -6.3% | -25.6% | -3.8%
CCc1nnc2c3ccccc3nc(Nc3ccc(F)c(Cl)c3)n12 | . | 7.6% | 9.0% | . | .
O=S(=O)(c1cccs1)N1CN(Cc2ccco2)c2nc3ccccc3nc21 | 12.8% | ? | 7.8% | -38.4% | -14.9%
CC(=O)Nc1ccccc1-c1ccccc1[N+](=O)[O-] | 3.3% | . | . | . | -10.9%
N#CC(C#N)=Cc1cc2ccccc2nc1N1CCCCC1 | -24.9% | 5.01µM* | 9.8% | -33.4% | 3.2%
Cc1c(NC(=O)OCCNC(=O)Nc2ccccc2)sc(=S)n1C | -18.0% | -25.9% | 6.2% | -14.8% | -3.9%
Cc1sc2nc(CN(C(=O)NC3CCCCC3)C3CCCC3)[nH]c(=O)c2c1C | 1.6% | -5.9% | 5.7% | -26.1% | 40.2%
CCN1C(=O)C2(c3ccccc31)c1c(oc3ccccc3c1=O)C(=O)N2CCOC (stereo unspecified) | . | 4.8% | 11.4% | . | .
CN(c1cccc(NC(=O)Nc2cccc(Cl)c2)c1)S(C)(=O)=O | -28.1% | -7.9% | -7.2% | -21.9% | -3.4%
CN1CCCN(S(=O)(=O)c2ccc3ccccc3c2)CC1 | -17.4% | 44.7µM* | ? | 84.2% | -27.0%
CC1CC(C)CN(C(=O)c2ccc3c(c2NCCO)C(=O)c2ccccc2C3=O)C1 (stereo unspecified) | -9.1% | 1.4% | -8.3% | 129.2% | 22.4µM*
CC(=O)c1cccc(NC(=O)c2cc(-c3ccco3)nc3ccccc23)c1 | -16.7% | 25.1µM* | 2.9% | -28.2% | -13.4%
O=S(=O)(NC1CC(NS(=O)(=O)OCC(Cl)(Cl)Cl)C2CCCCC12)OCC(Cl)(Cl)Cl (stereo unspecified) | -5.7% | 79.4µM* | -9.0% | -21.8% | 2.0%
CC(=O)NC(c1cc(Cl)c2cccnc2c1O)C(C)C (stereo unspecified) | . | 5.8% | ? | 1.1% | .
COCCCNC(=O)CSc1nc2cc3c(cc2c(=O)n1CCCCCC(=O)NCc1ccc2c(c1)OCO2)OCO3 | . | 7.3% | 6.3% | . | .
CCS(=O)(=O)c1nc(S(=O)(=O)c2ccc(C)cc2)c(NCc2ccccn2)s1 | -2.8% | 0.8% | 3.8% | -4.9% | 36.7%
CN=c1scc(-c2ccco2)n1/N=C/c1ccc(O)c(O)c1 | -13.5% | 10µM* | 4.2% | -43.5% | -12.0%
O=S(=O)(/N=C(\Sc1ccc(Cl)cc1)c1ccccc1)c1ccccc1 | 16.9% | 25.1µM* | -5.6% | -2.9% | 15.0%
COc1ccc(NC(=O)/C(Cl)=C(/Cl)S(=O)Cc2ccc(Cl)cc2)cn1 (stereo unspecified) | 4.47µM* | 0.1µM* | -2.0% | -19.8% | 3.2%
Cc1cccc(C(=O)NC(=S)Nc2ccc(N3CCOCC3)cc2)c1 | 5.4% | 14.1µM* | -9.5% | -24.0% | -0.4%
CC(=O)c1cccc(NC(=S)NC(=O)c2cccc(C)c2)c1 | . | 28.2µM* | -8.0% | -25.6% | 24.1%
CC1C/C(=C/c2ccco2)C(=O)/C(=C/c2ccco2)C1 (stereo unspecified) | . | 1.41µM* | -14.5% | -22.5% | .
SMILES | RE007 growth inh | Sm TGR inh | AmpC detergent | AmpC no deterg | AMA1-RON2 inh
CN1CCN(Cc2c(O)ccc3occ(C(=O)c4ccccc4)c23)CC1 | 6.0% | -21.2% | -7.2% | 26.4% | 2.2%
Cn1c(SCC(=O)NCc2ccco2)nnc1-c1c[nH]c2ccccc12 | -12.9% | -18.4% | ? | -17.4% | 14.7%
COc1cccc(CNC(=O)CSc2ccc(-c3sc(-c4ccccc4)nc3C)nn2)c1 | . | 0.3% | -4.8% | . | .
O=C(c1cnn2c(C(F)(F)F)cc(-c3ccco3)nc12)N1CCc2ccccc2C1 | 15.3% | 12.6µM* | -8.3% | 18.5% | 14.1%
COCCn1c(SCC(=O)c2ccc3c(c2)OCCO3)nnc1-c1ccoc1C | 19.3% | 28.2µM* | -14.2% | 0.9% | 5.5%
Cc1ccc(-n2c(=O)c3cccnc3n2CC(=O)NCc2ccc(Cl)cc2)cc1 | . | -1.5% | 3.3% | . | .
O=[N+]([O-])C1=CC=C2C(=NC3(CCCCC3)N2O)C1=NCCc1ccccc1 | 6.3% | 44.7µM* | 6.3% | -12.7% | -22.3%
O=c1c(C(c2ccc(F)cc2)c2c(O)nc3n(c2=O)CCS3)c(O)nc2n1CCS2 | -10.0% | 0.794µM* | 2.2% | ? | 0.3%
O=C(Nc1cc(N2CCOCC2)ncn1)NC1(C(F)(F)F)Oc2ccccc2O1 | -15.4% | 12.6µM* | 0.4% | -6.1% | -1.1%
COc1cccc(C(=O)Nc2cccc(OCc3cc(=O)n4cccc(C)c4n3)c2)c1 | . | -3.1% | 7.4% | . | .
COc1cccc(/C(O)=C2/C(=O)C(=O)N(Cc3ccco3)C2c2ccncc2)c1 (stereo unspecified) | -1.7% | 28.2µM* | -2.8% | -14.0% | -7.4%
Cc1ccc(C)c(NC(=O)CSc2ccc3nc(-c4ccccc4)cn3n2)c1 | . | -9.8% | -5.1% | . | .
O=c1[nH]c(=S)n(C2CC2)c(O)c1/C=N/Nc1cccc2ccccc12 | -22.1% | 35.5µM* | -1.0% | -23.8% | 36.9%
CCn1c(C)cc(=S)c2ccccc21 | -5.6% | 3.98µM* | 2.2% | -9.2% | 5.6%
CN(Cc1ccc(OC(F)F)cc1)C(=O)c1ccc(S(=O)(=O)N(C)c2ccccc2)cc1 | -2.6% | 0.0% | ? | 34.5% | -2.3%
CCn1c2ccccc2c2cc(N)ccc21 | -24.0% | 4.1% | -5.2% | -29.1% | 4.6%
CCOC(=O)C1=CC[C@@H](c2ccco2)N(S(=O)(=O)c2ccc(C)cc2)[C@H]1C(=O)OCC | -3.8% | 31.6µM* | 3.3% | 44.3% | -11.3%
C/C(=N\NC(=O)c1ccccc1NC(=O)c1ccc(Cl)cc1)c1ccncc1 | 3.98µM* | -3.9% | 0.3% | -22.6% | 21.1%
O=S(=O)(c1ccccc1)c1nc(-c2ccc(F)cc2)oc1N1CCCCCC1 | . | -1.9% | 26.6% | . | .
CN(CCc1ccccn1)C(=O)c1nn2c(C(F)(F)F)cc(-c3ccco3)nc2c1Cl | 15.5% | 44.7µM* | -8.9% | 63.1% | -1.4%
Cc1ccc(/C=C/C(=O)OCC(=O)NC(C)c2ccccc2)o1 (stereo unspecified) | 2.6% | 35.5µM* | -4.6% | -16.6% | 1.8%
CC(C)CC(=O)Nc1ccc(S(=O)(=O)Nc2cc3c(cc2N2CCOCC2)n(C)c(=O)c(=O)n3C)cc1 | . | -25.4% | 14.4% | . | .
